Test results: PubChem BioAssay (NCI)
The panel holds about 83,000 compounds, 20% with a hit somewhere; the sample as a whole holds those more often.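 Plates (96-well) were seeded with cells, treated with compound at one concentration, and incubated for 48 hours before percent growth was determined.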 Calls of active or inactive are those of the source.

These compounds were tested on SK-MEL-28 melanoma (assay: NCI-60 one-dose screen, 48 h (100 = growth as untreated, 0 = no growth, -100 = all killed)). Settings: 10 µM unless noted.
Experimental: Growth inhibition of the SK-MEL-28 human tumor cell line is measured as a screen for anti-cancer activity. Cells are grown in 96 well plates and exposed to the test compound for 48 hours. Compounds are tested at a single concentration, which is 10^-5 M for most compounds. The reported endpoint is percent growth (GI% or GIPRCNT), where numbers from 0 - 100% represent growth inhibition, and numbers from -100% - 0 represent cell death. For example, a value of 40 represents 60% growth inhibition. A value of 0 means no net growth occurred over the course of the experiment. A value of -40 indicates 40% of cells at the beginning of the experiment died by the end of the experiment. A value of -100 means all cells are dead at the end of the experiment.
NCI-60 Human Tumor Cell Lines Screen was performed using the standard one-dose NCI protocol, which is described in more detail at https://dtp.cancer.gov/discovery_development/nci-60/default.htm.
Compounds with GIPRCNT values below 10 were considered active. Activity score was based on GIPRCNT using the following formula: […]
Score is 0 for GIPRCNT values of 100 or above, 50 for GIPRCNT values of 0, and 100 for GIPRCNT values of -100.

Structure (SMILES) | growth
CN1C/C=C\CCOc2cccc(c2)-c2ccnc(n2)Nc2cccc(c2)C1 | -76% (active)
Cc1csc(-c2nnc(Nc3ccc(Oc4ncccc4-c4ccnc(N)n4)cc3)c3ccccc23)c1 | 18.9% (inactive)
O=C(Cc1ccc(/C=C/C(=O)c2ncc[nH]2)cc1)Nc1ccc(S(F)(F)(F)(F)F)cc1 | 100% (inactive)
Cn1ccnc1C(=O)/C=C/c1ccc(CC(=O)Nc2ccc(S(F)(F)(F)(F)F)cc2)cc1 | 38.2% (inactive)
O=C(CNc1nc(-c2ccc(Cl)cc2)cs1)Nc1ccc(-c2nc3ccccc3s2)cc1 | 111% (inactive)
COc1cc(OC)c(C(=O)/C=C/c2cc3c(cc2OCc2ccccc2)OC(C)(C)CC3)cc1CC=C(C)C | 53.3% (inactive)
CNc1ncc2cc(-c3cc(NC(=O)NCCC(C)(C)C)c(F)cc3C)c(C)nc2n1 | -6.47% (active)
C[C@]12O[C@H](C[C@]1(O)CO)n1c3ccccc3c3c4c(c5c6ccccc6n2c5c31)CNC4=O | -85.9% (active)
CCN(CCN(C)C)C(=O)CNCc1cc(C(N)=O)ccn1 | 110% (inactive)
C=CC[n+]1c(/C=C2\Sc3ccccc3N2C)sc(-c2ccccc2)c1-c1ccccc1 | 33.5% (inactive)
c1ccc2c(c1)CCN(NCCN1CCCC1)C2 | 109% (inactive)
Cc1cccc(Cl)c1NC(=O)c1cnc(Nc2cc(N3CCOCC3)cc(N3CCOCC3)c2)s1 | 63.6% (inactive)
CCn1cc(-c2ccnc3[nH]c(-c4cccc(CN(C)C)c4)cc23)c(-c2ccc(NC(=O)N(C)C)cc2)n1 | 45.2% (inactive)
Cn1ncc(Cl)c1-c1cc(C(=O)N[C@H](CN)Cc2cccc(F)c2)sc1Cl | -72.7% (active)
CCCCCCCC(=O)SCC/C=C/[C@@H]1CC(=O)NCc2nc(co2)C2=N[C@@](C)(CS2)C(=O)N[C@@H](C(C)C)C(=O)O1 | -37.2% (active)
Cc1ccc(NC(=O)c2ccc(CN3CC[C@H](N(C)C)C3)c(C(F)(F)F)c2)cc1Nc1nccc(-c2cncnc2)n1 | -77.8% (active)
Cn1c(=O)c(F)c(Nc2ccc(I)cc2F)c2c(=O)n(C[C@@H](O)CO)cnc21 | 0.0364% (active)
CNC(=O)CN1CCC(Oc2cc3c(Nc4cccc(Cl)c4F)ncnc3cc2OC)CC1 | 91.7% (inactive)
Nc1ncnc2c1ccn2-c1cccc(NC(=O)c2ccc(N3CCOCC3)c(C(F)(F)F)c2)c1 | 81.2% (inactive)
CC(CCCC(=O)O)c1ccoc1 (stereo not given) | 109% (inactive)

Structure (SMILES) | growth
CC(=O)Nc1cccc(-n2c(=O)n(C3CC3)c(=O)c3c(Nc4ccc(I)cc4F)n(C)c(=O)c(C)c32)c1 | -4.75% (active)
COc1cnc2c(c1)C(=O)c1c-2n(CCCN2CCOCC2)c(=O)c2cc(Cl)ccc12 | 66.4% (inactive)
CS(=O)(=O)CCNCc1ccc(-c2ccc3ncnc(Nc4ccc(OCc5cccc(F)c5)c(Cl)c4)c3c2)o1 | -95.7% (active)
CCN1CCN(c2cc(C)nc(N(CCCNc3ccnc4cc(Cl)ccc34)Cc3cccs3)n2)CC1 | -65.9% (active)
CNC(=O)c1c(C)oc2cc(Oc3ncnc4cc(OC)c(OC)cc34)ccc12 | 119% (inactive)
O=C(Cc1ccccc1)Nc1nnc(NC2CCN(c3nnc(NC(=O)Cc4ccccc4)s3)CC2)s1 | 107% (inactive)
Ic1ccccc1-c1ccccc1 | 113% (inactive)
CNC(=O)c1cc(Oc2ccc(NC(=O)Nc3ccc(Cl)c(C(F)(F)F)c3)c(F)c2)ccn1 | -53.7% (active)
Cc1cc(-c2cc(O)ccc2Cl)cc2nnc(Nc3ccc(OCCN4CCCC4)cc3)nc12 | -72.3% (active)
Cc1sc2c(c1C)c(=O)nc1c(-c3nc4ccccc4s3)n[nH]n12 | 101% (inactive)
NC1=Nc2ccccc2N(O)N1 | 100% (inactive)
Nc1c(C(=O)c2ccccc2)sc2nc(-c3cccs3)cc(-c3cccs3)c12 | 64.9% (inactive)
N#Cc1ccc(-n2nnc3ccccc32)cc1C#N | 104% (inactive)
O=C(NO)c1ccc(Cn2c(=O)n(CCc3ccccc3)c(=O)c3ccccc32)cc1 | 13.4% (inactive)
COc1ccc(CCCc2c3[n+](cc4c(OC)c(OC)ccc24)CCc2cc4c(cc2-3)OCO4)cc1 | 63.1% (inactive)
COc1cc(NCCCN)c2ncccc2c1 | 83.4% (inactive)
CO[C@@H](C(=O)N1Cc2[nH]nc(NC(=O)c3ccc(N4CCN(C)CC4)cc3)c2C1)c1ccccc1 | 45.5% (inactive)
N#CC(C#N)=NO | 110% (inactive)
O=C1C=CC2(NN=C(c3ccccc3)N2c2ccccc2)c2cccc(O)c21 (stereo not given) | 38.2% (inactive)
CC#CC(=O)N1CCC[C@H]1c1nc(-c2ccc(C(=O)Nc3ccccn3)cc2)c2c(N)nccn12 | 88.3% (inactive)
